The campaign covered roughly 68,000 compounds. About 2,700 (4%) showed an effect of 50% or more. The sample as a whole holds a higher share of strong results than the screen did.
test system: Plasmodium berghei; test: Screen against P. berghei liver stage (PbLuc), transformed with Luciferase, at 2uM; type: functional, HepG2; settings: tested at 2 uM

SMILES	INHIBITION [%]
Cc1nn2cccnc2c1C(=O)N1CCCC(n2cccn2)C1 (centres undefined)	-21.72
CCc1noc(C(C)Sc2nnc(C3CC3)n2CC(N)=O)n1 (centres undefined)	35.26
CN1CCS(=O)(=O)[C@@H]2CCN(C(=O)c3ccccc3)CC[C@@H]21	71.83
c1ccc(-c2noc(C3CCN(CCn4cccn4)CC3)n2)cc1	43.44
CCCn1ccc2cc(NC(=O)NCCn3cnnc3CC)ccc21	12.58
Fc1ccc(N2CCCN(Cc3ccc(-c4cc[nH]n4)o3)CC2)cc1	-62.99
O=C(NCCn1cccc1)c1c(O)cc(F)cc1F	-5.53
Cn1cc(-c2cnc(N3CCOCC3)nc2)cc1C(=O)NCCC#N	-0.45
O=C(NCC1CCS(=O)(=O)C1)c1ccco1 (centres undefined)	69.48
CC(NC(=O)Cn1cccn1)c1cccnc1 (centres undefined)	42.58
Cc1cc(C)c(CNC(=O)NC(C)c2ccc3c(c2)CCC3)c(=O)[nH]1 (centres undefined)	50.05
N#Cc1ccc(N2CCN(c3cnccn3)CC2)c(C(F)(F)F)c1	-22.24
Cc1cccc(CN2CCc3onc(CO)c3C2)n1	52.12
Cc1ccccc1NC(=O)NCCn1nc(C(F)(F)F)n(C)c1=O	16.54
CN(C)S(=O)(=O)N1CCOC(c2cccc(-c3cncnc3)n2)C1 (centres undefined)	-12.93
CNC(=O)[C@H]1C[C@@H]2CN(S(=O)(=O)c3ccccc3)C[C@@H]2N1C(C)=O	5.52
CC1CCc2nc(O)c(C(=O)NCc3ccncc3)cc2C1 (centres undefined)	1.06
O=C(c1ccc(-n2cccn2)cc1Cl)N1CCCC(O)(CO)C1 (centres undefined)	21.36
Cc1ccc(OCCN(C)S(=O)(=O)c2cnn(C)c2)cc1	31.54
O=C(NCc1ccccn1)c1cncc(C2CCCN2)n1 (centres undefined)	20.28
COC(CNC(=O)c1ccoc1)c1cccc(Cl)c1 (centres undefined)	-0.15
CCN1CCC2(CCC1=O)CN(c1cnc3ccccc3n1)CCN2C (centres undefined)	-40.52
CCCNC(=O)NCc1nc(C)c(C)o1	22.34
N[C@@H]1CC[C@H](C(=O)NCCn2cc(Cl)cn2)C1	61.95
COCCN1CCC(Nc2c(F)cc(C#N)cc2F)CC1	-22.01
O=c1[nH]c(NCCO)nc2c1C1(CCCCC1)Cc1ccccc1-2	53.55
O=C(NC[C@H]1OC[C@@H](NC2CCC(F)(F)CC2)[C@@H]1O)N1CCOCC1	11.43
CCCN(CC(F)F)c1cc(COC)nc2ncnn12	-6.73
COc1ncccc1C(=O)N(C)Cc1nc(-c2ccccn2)no1	16.37

— ChEMBL document CHEMBL4513216, “Probing the Open Global Health Chemical Diversity Library for Multistage-Active Starting Points for Next-Generation Antimalarials” (ACS Infect Dis, 2020)
